# PubChem BioAssay AID1347420 (Sanford-Burnham Center for Chemical Genomics, 2020)
# About 980 (75%) of roughly 1,300 compounds were called active. Not shown: some 4% with an inconclusive outcome. This is one part of the list. A number with no mark means an inactive call.
# Target: Sulfhydryl oxidase 1 (Homo sapiens) (UniProt O00391)
# Experiment: inhibition of human sulfhydryl oxidase QSOX1 – biochemical, HyperBlu H2O2 luminescence, HTS, primary screen (AID 1347420); note: values above 100% were filed as inconclusive
# Settings: recombinant QSOX1, HyperBlu H2O2 luminescence; at 12.5 µM; stronger effect = higher value; active = any value above zero
# Sequence of Sulfhydryl oxidase 1 (Homo sapiens) (O00391 whole entry, looked up): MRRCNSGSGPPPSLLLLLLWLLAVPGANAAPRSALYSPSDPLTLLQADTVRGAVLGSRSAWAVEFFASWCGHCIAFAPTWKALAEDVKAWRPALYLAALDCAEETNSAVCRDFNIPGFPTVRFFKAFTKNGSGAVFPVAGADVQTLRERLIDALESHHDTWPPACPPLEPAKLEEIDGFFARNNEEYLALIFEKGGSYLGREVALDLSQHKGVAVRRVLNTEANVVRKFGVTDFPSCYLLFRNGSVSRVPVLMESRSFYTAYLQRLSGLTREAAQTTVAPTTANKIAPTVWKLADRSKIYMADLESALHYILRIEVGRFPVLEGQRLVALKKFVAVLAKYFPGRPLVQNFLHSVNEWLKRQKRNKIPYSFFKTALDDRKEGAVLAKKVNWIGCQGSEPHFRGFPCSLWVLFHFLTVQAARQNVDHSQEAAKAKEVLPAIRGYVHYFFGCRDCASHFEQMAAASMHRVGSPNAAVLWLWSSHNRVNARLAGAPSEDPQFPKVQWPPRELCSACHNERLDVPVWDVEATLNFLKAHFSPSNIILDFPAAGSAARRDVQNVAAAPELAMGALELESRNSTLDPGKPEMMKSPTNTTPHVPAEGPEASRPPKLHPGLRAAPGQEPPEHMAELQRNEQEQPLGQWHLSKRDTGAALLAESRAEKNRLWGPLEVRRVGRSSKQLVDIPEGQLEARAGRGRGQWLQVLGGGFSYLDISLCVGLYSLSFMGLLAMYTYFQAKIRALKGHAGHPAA
row,SMILES,inhibition
1,CC(C)NCC(O)COc1ccc(COCCOC(C)C)cc1 (stereo unspecified),-12.7%
2,NC(Cc1cccc(-c2ccccc2CP(=O)(O)O)c1)C(=O)O (stereo unspecified),5.3% (active)
3,Cc1nc2ccccn2c(=O)c1CCN1CCC(C(=O)c2ccc(F)cc2)CC1,5.5% (active)
4,CCc1ccc(/C=C2/SC(=S)NC2=O)cc1,69.4% (active)
5,COc1cc2nc(N(C)CCCNC(=O)C3CCCO3)nc(N)c2cc1OC (stereo unspecified),0.2% (active)
6,O=c1onc2n1-c1cc(Br)ccc1OC2,5.7% (active)
7,C=CC[C@H](N)C(=O)O,5.3% (active)
8,O=C1NCN(c2ccccc2)C12CCN(CCCC(c1ccc(F)cc1)c1ccc(F)cc1)CC2,9.4% (active)
9,N#CC(C#N)=C(N)/C(C#N)=C/c1ccc(O)cc1,85.4% (active)
10,O=C(O)C1=CCNCC1,0.2% (active)
11,Brc1ccc([C@H]2CN3CCSC3=N2)cc1,18.2% (active)
12,NS(=O)(=O)c1cc2c(cc1Cl)NC(C1CC3C=CC1C3)NS2(=O)=O (stereo unspecified),44.4% (active)
13,CCN(CC)CCOC(=O)c1cc(Cl)c(N)cc1OC,7.6% (active)
14,CCCn1c(=O)c2[nH]c(-c3ccc(OCC(=O)NCCN)cc3)nc2n(CCC)c1=O,-3.6%
15,COc1cc2nc(N3CCN(C(=O)C4CCCO4)CC3)nc(N)c2cc1OC (stereo unspecified),8.6% (active)
16,CNc1ncnc2c1ncn2[C@H]1C[C@H](OP(=O)(O)O)[C@@H](COP(=O)(O)O)O1,13.4% (active)
17,Cc1cccc(C#Cc2ccccc2)n1,15.5% (active)
18,CC(=O)Oc1cc(C(C)C)c(OCCN(C)C)cc1C,0.5% (active)
19,N=S(=O)([O-])Cc1noc2c1C=C[C+]=C2,9.3% (active)

row,SMILES,inhibition
1,O=c1[nH]c2cc(Cl)ccc2c(O)c1-c1ccc(Oc2ccccc2)cc1,8.7% (active)
2,CC[N+](CC)(CC)CC,-0.4%
3,Nc1nc2c(cnn2CCc2ccccc2)c2nc(-c3ccco3)nn12,17% (active)
4,CN1C2CCC1CC(OC(=O)C(O)c1ccccc1)C2 (stereo unspecified),6.4% (active)
5,Nc1nc2[nH]c(=O)cnc2c(=O)[nH]1,-15.8%
6,COc1cccc(C(=O)NCCN2CCN(c3ccc(Cl)cc3)CC2)c1,45.7% (active)
7,COc1ccccc1OCCNCC(O)COc1cccc2[nH]c3ccccc3c12 (stereo unspecified),11% (active)
8,CN1Cc2c(N)cccc2C(c2ccccc2)C1 (stereo unspecified),-2.6%
9,CN(C)CCCc1cc(C(=O)Nc2ccc(-c3ccncc3)cc2)ccc1O,14.6% (active)
10,CN1C2CC(OC(=O)[C@H](CO)c3ccccc3)CC1C1OC12 (stereo partly specified),10.8% (active)
11,NCCCCCC(=O)O,40% (active)
12,O=c1[nH]c(=S)[nH]c(-c2ccccc2)c1Cc1c(O)ccc2ccccc12,55.9% (active)
13,O=c1[nH]cnc2[nH]ncc12,19.2% (active)
14,CN(C)C(=O)C(CCN1CCC(O)(c2ccc(Cl)cc2)CC1)(c1ccccc1)c1ccccc1,-0.4%
15,CCCCCCCCCCC/C=C\C(C)(C)/C=C\CCCC(=O)O,25.2% (active)
16,Oc1cc2c(c(Cl)c1O)CCNCC2c1ccccc1 (stereo unspecified),93.6% (active)
17,CN=C(NC#N)NCCSCc1nc[nH]c1C,13.2% (active)
18,Cc1nc2n(c(=O)c1CCN1CCC(c3noc4cc(F)ccc34)CC1)CCCC2O (stereo unspecified),0%
19,Cc1[nH]c(=O)c(C#N)cc1-c1ccc2nccn2c1,1% (active)

row,SMILES,inhibition
1,CNCCCC1c2ccccc2C=Cc2ccccc21,3.6% (active)
2,CCOC(=O)C1=C(C)NC(C)=C(C(=O)OC)C1c1cccc([N+](=O)[O-])c1 (stereo unspecified),14% (active)
3,O=c1oc(Cl)c(Cl)c2ccccc12,15% (active)
4,COC1(C2=NCCN2)COc2ccccc2O1 (stereo unspecified),2.6% (active)
5,CCCn1c(=O)[nH]c(=O)c2[nH]cnc21,3.6% (active)
6,O=C1CCC(N2C(=O)c3ccccc3C2=O)C(=O)N1 (stereo unspecified),3% (active)
7,CNCCc1cnc(CCC(c2ccccc2)c2ccccc2)[nH]1,14.6% (active)
8,CN1CCN2c3ccccc3Cc3ccccc3C2C1 (stereo unspecified),9.7% (active)
9,CCO/C([O-])=N/c1c[n+](N2CCOCC2)no1,-0.8%
10,CCCC(=O)NCCc1c2n(c3ccc(OC)cc13)CCCc1ccccc1-2,50.8% (active)
11,O=C(O)C1=CCCN(CCON=C(c2ccccc2)c2ccccc2)C1,-7.5%
12,COc1ccc2c(c1)CCC1C2CC[C@@]2(C)C1CC[C@@H]2NCCCCCCN1C(=O)CCC1=O (stereo partly specified),8.2% (active)
13,CCN(CC)CC#CCOC(=O)C(O)(c1ccccc1)C1CCCCC1 (stereo unspecified),8.3% (active)
14,CCC(=O)N1CCN(C(=O)c2ccccc2)CC1,3.1% (active)
15,CC(C)NC[C@H](O)COc1cccc2ccccc12,-5.6%
16,O=C1C2C=CC=CC2=NC(=S)N1CCN1CCC(=C(c2ccc(F)cc2)c2ccc(F)cc2)CC1 (stereo unspecified),4.1% (active)
17,CN(C)c1nc(N(C)C)nc(N(C)C)n1,31.3% (active)
18,NC(=O)C(=O)O,11% (active)
